Assay outcomes (PubChem)
This is a sample that favours compounds with a hit; in the whole collection about 4% have one here.
Gli-Sufu antag: antagonists of Gli-Sufu signaling; 340,000 compounds, 0.74% hits; Sufu-KO-LIGHT fibroblasts, Gli luciferase reporter luminescence; inhibition, % at 5 µM; AID 588413;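 active = inhibition above about 55%, limit read from the data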;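 note: 0% = DMSO-treated cells and 100% = wells with medium but no cells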
Mdm2 MdmX PPI: human Mdm2/MdmX binding inhibition | O15151+Q00987 | SaOS-2 split-luciferase Mdm2/MdmX complementation, luminescence | inhibition, % at 8 µM | 330,000 compounds, 3% hits;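 active = inhibition of at least 50% at 8 µM in the primary screen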
Target sequence (O15151 whole entry, looked up): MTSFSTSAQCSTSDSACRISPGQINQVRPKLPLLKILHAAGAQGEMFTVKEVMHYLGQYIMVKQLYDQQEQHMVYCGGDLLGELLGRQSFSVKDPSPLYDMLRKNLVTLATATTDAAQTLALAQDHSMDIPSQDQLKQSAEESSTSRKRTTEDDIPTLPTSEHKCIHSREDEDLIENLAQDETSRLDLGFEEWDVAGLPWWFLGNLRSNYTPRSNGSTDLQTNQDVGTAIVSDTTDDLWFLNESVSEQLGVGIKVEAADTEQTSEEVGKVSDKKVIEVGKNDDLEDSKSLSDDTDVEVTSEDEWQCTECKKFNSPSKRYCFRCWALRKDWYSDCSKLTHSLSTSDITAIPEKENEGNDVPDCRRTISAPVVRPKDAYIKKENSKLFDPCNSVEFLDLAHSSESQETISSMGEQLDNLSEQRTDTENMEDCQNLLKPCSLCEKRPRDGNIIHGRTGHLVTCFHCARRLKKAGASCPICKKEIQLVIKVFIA
Target sequence (Q00987 whole entry, looked up): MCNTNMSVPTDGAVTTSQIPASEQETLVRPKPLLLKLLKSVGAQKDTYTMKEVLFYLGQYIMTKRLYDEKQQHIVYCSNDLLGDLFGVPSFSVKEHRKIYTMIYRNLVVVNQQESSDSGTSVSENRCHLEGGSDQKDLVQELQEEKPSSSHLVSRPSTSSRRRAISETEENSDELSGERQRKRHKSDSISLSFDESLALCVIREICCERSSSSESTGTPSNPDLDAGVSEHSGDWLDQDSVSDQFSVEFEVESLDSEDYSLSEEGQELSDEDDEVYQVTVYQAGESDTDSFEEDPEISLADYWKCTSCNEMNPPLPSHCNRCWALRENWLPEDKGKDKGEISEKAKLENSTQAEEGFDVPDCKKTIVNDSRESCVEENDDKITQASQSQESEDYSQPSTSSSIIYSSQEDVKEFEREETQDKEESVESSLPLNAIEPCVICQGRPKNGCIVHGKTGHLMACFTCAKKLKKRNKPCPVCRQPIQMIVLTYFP
PAX8 inh HTS: lowers PAX8-driven luciferase in RMG-I cells. RMG-I TPO-luciferase reporter, SteadyGlo, 24 h. inhibition, % at 12.6 µM. 360,000 compounds, 1.2% hits. AID 652154;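 active = mean replicate inhibition at least 60% with every replicate also reaching 60%; inconclusive = only one of the two criteria is met; inactive = mean below 60% and not all replicates reaching 60%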;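 note: luciferase light reporting Pax8 driven TPO promoter activity; plate controls were median of neutral control wells for no effect and mitoxantrone controls for full effect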
CSC inhib: blocks cancer stem cells. cancer stem cell-like cells viability, luminescence. inhibition, % at 7.5 µM. 300,000 compounds, 1.1% hits; in the data active = inhibition above about 75%; inconclusive = no clear call, values can overlap the other calls; tested in HMLE shEcad cells
Beta apoptosis: blocks beta cell apoptosis; 300,000 compounds, 0.8% hits; INS-1E cytokine-induced death, ATP luminescence, 48 h; percent of positive-control rescue, neutral wells zero; AID 435005; protection from apoptosis, % (no concentration beside the values);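 active = Every replicate reaches about 75%, or at least half do and their mean reaches it too, limit read from the data; inconclusive = At least half of replicates reach the limit but their mean does not; inactive = Under half of replicates reach the limit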;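 note: 0% = cytokine-treated negative control wells and 100% = positive control rescue; higher means more ATP so stronger rescue from cytokine killing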
Shn3 inh set2: reduces Shn3 3'UTR luciferase signal in osteoblasts. Clone20 osteoblast Shn3 3'UTR firefly luciferase, 24 h. inhibition, % at 12.5 µM. 360,000 compounds, 0.52% hits;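 active = mean inhibition of at least 75% with every replicate also reaching 75%; inconclusive = mean inhibition at least 75% but some replicate below; inactive = mean inhibition below 75%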;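 note: 0% = median of neutral control wells and 100% = pilot-screen positive control compound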
Mdm2-MdmX conf: confirmation of human Mdm2/MdmX interaction inhibitors | AID 489028 | shares compounds with Mdm2 MdmX PPI | inhibition, % at 8 µM | Mdm2-MdmX binding, luminescent assay | 10,000 compounds, 55% hits; in the data active = inhibition above about 40%
FLuc counter: counter-screen for Mdm2/MdmX inhibitors: full-length luciferase; SaOS-2 full-length luciferase counterscreen, luminescence; AID 504607; 6,200 compounds, 77% hits; shares compounds with Mdm2 MdmX PPI; inhibition, % at 8 µM;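 active = mean inhibition at 8 µM reaching about 37%, which flags the compound as non-specific, limit read from the data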;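 note: p53-null SaOS-2 cells with luciferase driven by a doxycycline-inducible promoter; compound on cells about two nights before reading with doxycycline added after day one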
* hit, by the source's call; ? = inconclusive; · = not tested or not shown.

SMILES	Gli-Sufu antag	Mdm2 MdmX PPI	PAX8 inh HTS	CSC inhib	Beta apoptosis	Shn3 inh set2	Mdm2-MdmX conf	FLuc counter
CCOC(=O)C1CCN(Cc2ccccn2)CC1	·	-21.2	·	-2.5	-3.5	·	·	·
CCCCCCc1cc2cc(C(N)=O)c(=N)oc2cc1O	·	8.3	·	52.5	-1.1	·	·	·
COc1cccc(/C=C2\SC(=S)N(CCCC(=O)N3CCCCC3)C2=O)c1	5.7	87.8*	26.8	8.3	-51.2	-15.9	62.5*	22.9
c1ccc(N2CCN(c3nc(-c4ccccn4)nc4ccccc34)CC2)cc1	8.6	58.5*	·	-3.9	92.7*	28.6	31.1	·
CS(=O)(=O)c1ccc2nc(NC(=O)Nc3ccc(Cl)c(Cl)c3)sc2c1	19.8	54.4*	-10.7	-0.3	33.4	10.6	9.2	·
COc1ccc(/C=N/NC(=O)c2cc(C)oc2C)cc1OCc1ccccc1	3.2	61.7*	-1.7	7.4	0.1	2.1	8.5	·
COCCN(C(=O)CCl)C(C(=O)NC1CCCCC1)c1ccccc1C (stereo unspecified)	31.6	97.2*	30.5	·	·	14.0	72.2*	37.9*
COc1ccc(/C=N\NC(=O)c2ccccc2F)cc1COc1ccc(F)cc1F	11.9	57.9*	13.1	71.4	11.3	3.6	76.1*	65.7*
CCCNC(=O)c1c(C)cc(=O)oc1C	-4.4	-19.0	·	-1.7	-2.6	11.3	·	·
Cn1c(=O)n(C)c2cc(NS(=O)(=O)c3ccccc3)ccc21	18.4	50.7*	·	-7.2	-8.2	-14.6	19.1	·
Cn1nnnc1SCSc1nnnn1C	-35.0	2.0	·	-0.9	-3.3	11.3	·	·
CCOC(=O)/C(C(N)=NCC(C)C)=C(/O)c1ccccc1	-11.8	-20.6	-13.1	17.0	·	-11.2	·	·
Cn1c(=O)cc(SCC(=O)Nc2ccccn2)c2ccccc21	1.1	47.6	16.0	8.8	-9.2	·	·	·
COc1cc(OC)cc(-c2nnc(SCC(=O)N3c4ccccc4Sc4ccccc43)o2)c1	4.2	54.0*	·	20.0	2.0	2.5	12.2	·
CCCCn1c(SCC(=O)Nc2cc(C)on2)nc2cc(S(N)(=O)=O)ccc21	-17.2	0.2	-6.9	·	0.9	5.8	·	·
C=CC(=O)N1c2ccccc2Sc2ccc(NC(=O)OCC)cc21	5.9	87.4*	·	31.8	-25.1	12.8	41.2*	35.2
CCCCn1c(-c2ccc(C(C)(C)C)cc2)nc2cc3[nH]c(=O)c(C(C)C)nc3cc21	14.6	63.7*	-5.3	9.7	-0.6	11.3	26.4	·
COc1cc(C(Nc2ccccn2)c2ccc3ccc(C)nc3c2O)cc(OC)c1O (stereo unspecified)	33.7	79.5*	·	69.8	2.7	64.3	80.9*	50.7*
Cc1ccc(S(=O)(=O)Nc2ccccc2NS(=O)(=O)c2ccc(C)cc2)cc1	·	·	-17.1	·	·	2.6	·	·
Cc1sc2ncnc(SC(C)C(=O)N3c4ccccc4Sc4ccccc43)c2c1C (stereo unspecified)	5.9	55.0*	14.8	?	-1.9	7.1	25.4	·
COc1ccc(NC(=O)N(C)C[C@@H]2Oc3c(NC(=O)C4CCOCC4)cccc3C(=O)N([C@H](C)CO)C[C@H]2C)cc1	·	·	-29.1	·	·	·	·	·
C[C@H]1CCCCO[C@H](CN(C)S(=O)(=O)c2ccc(Cl)cc2)[C@@H](C)CN([C@@H](C)CO)C(=O)c2cc(NC(=O)Cc3ccccc3)ccc2O1	·	·	52.3	·	·	·	·	·
CN(C)C(=O)c1cccc(-c2ccc(C3[C@H]4CNC[C@@H]3N4S(=O)(=O)c3ccccc3F)cc2)c1 (stereo partly specified)	·	·	9.8	·	·	·	·	·
CCCC(=O)NC(c1ccc(N(C)C)cc1)c1ccc2cccnc2c1O (stereo unspecified)	86.1*	80.0*	94.5*	151.6*	96.2*	91.1*	79.8*	29.9
Cc1ccc(Cn2c(=N)n(CC(=O)c3ccc([N+](=O)[O-])cc3)c3ccccc32)cc1	14.5	98.3*	·	2.0	15.5	8.7	17.5	·
SMILES	Gli-Sufu antag	Mdm2 MdmX PPI	PAX8 inh HTS	CSC inhib	Beta apoptosis	Shn3 inh set2	Mdm2-MdmX conf	FLuc counter
C[C@H](CO)N1C[C@H](C)[C@H](CN(C)S(=O)(=O)c2ccc(Cl)cc2)Oc2c(NS(=O)(=O)c3cn(C)cn3)cccc2C1=O	·	·	-3.6	·	·	·	·	·
CN(C)CCCNC(=O)C[C@H]1C=C[C@H](NC(=O)Cc2cccnc2)[C@@H](CO)O1	·	·	-13.2	·	·	·	·	·
CN(C)C(=O)CSc1cccc2cccnc12	15.3	70.3*	·	50.6	-13.1	45.9	-3.3	·
O=C1C=CC(=O)N1c1ccc(O)cc1	9.3	-21.5	28.4	20.1	-11.7	6.5	·	·
Cc1cccc(N2CCN(C(=O)c3ccc(CS(=O)(=O)c4ccccc4C)o3)CC2C)c1 (stereo unspecified)	17.3	64.8*	60.0	-10.0	20.9	18.1	51.6*	81.8*
O=C(C[C@H]1C[C@H]2c3cc(NS(=O)(=O)c4ccc(F)cc4)ccc3O[C@H]2[C@@H](CO)O1)NCc1ccc(Cl)cc1	·	·	9.7	·	·	·	·	·
Brc1ccc2c(c1)OCCOCCOc1cc(Br)ccc1OCCOCCOCCO2	22.8	74.0*	·	6.3	19.2	76.7	39.5	59.7*
Cc1cccc(NC(c2ccc(C)s2)c2ccc3ccc(C)nc3c2O)n1 (stereo unspecified)	6.4	97.9*	2.5	·	·	58.8	60.8*	23.7
O=C(c1ccc(S(=O)(=O)c2ccc(Cl)cc2)cc1)N1CCOCC1	10.2	-34.0	7.0	-3.7	-11.0	12.4	·	·
C[C@@H]1CCCCO[C@@H](CN(C)S(=O)(=O)c2cn(C)cn2)[C@H](C)CN([C@@H](C)CO)C(=O)c2cc(NS(=O)(=O)c3cn(C)cn3)ccc2O1	·	·	2.8	·	·	·	·	·
COc1ccc(C)c2sc(N(CCN(C)C)C(=O)/C=C/c3cccs3)nc12	-10.8	64.9*	26.9	-34.4	6.8	-15.7	27.0	·
Cc1cc(OCc2cc(C(=O)NC3CCC3)no2)cc(C)c1Cl	12.7	11.5	·	5.8	1.2	-24.8	·	·
C/C=C/c1ccc([C@H]2[C@@H](CO)N3C(=O)CN(C(=O)Nc4ccc(F)cc4)C[C@@H]23)cc1	·	·	8.9	·	·	·	·	·
